Marburg entry inh – Marburg virus entry inhibition | AID 540276 | Potency, µM (series often up to 37.8 µM), for inactives: top-dose activity change, negative = inhibition, actives largely listed as inhibitors | hit rate 1.8% among 300,000 | Marburg virus pseudotyped entry inhibition, cell reporter; calls by dose curve; tested in HEK293 cells; further: potency means the concentration at half of the fitted maximal effect; on the % scale 0 is the no-effect control and ±100 the full control effect
CHX counter – counter-screen hit for Shiga toxin inhibitors, cycloheximide; cell reporter, cycloheximide protein synthesis inhibition counterscreen; max response, %; hit rate 12% among 300,000; in the data active means max response mostly above about 13%, no sharp cut-off; inactive means mostly below about 14%; further: read at 38.3 µM for the half of the compounds with a filed dose; 0% is about no effect
Lassa entry inh – blocks Lassa virus binding to or entry into cells. Lassa virus pseudotype entry inhibition, cell reporter. Potency, µM (titrated, usually from 37.9 µM), for the others: top-dose activity change, negative = inhibition, most hits filed as inhibitors. hit rate 1.2% among 300,000; calls by dose curve; tested in HEK293 cells; further: potency means the concentration at half of the fitted maximal effect; on the % scale 0 is the no-effect control and ±100 the full control effect; nearly all actives have a fitted effect of over 50% in size
Shiga inhibitor – inhibitors of Shiga toxin in Vero cells; inhibition, % at 38.7 µM; Vero cells, Shiga toxin protein synthesis inhibition reporter; AID 2315; hit rate 9.2% among 290,000; in the data active means inhibition mostly above about 28%, no sharp cut-off; inactive means mostly below about 43%; further: 0% is about no effect
Pf growth 48h – P. falciparum growth inhibition at 48 hours (one generation); Potency, µM (doses to about 28.7 µM), for inactives: at the top dose activity change, negative = inhibition, most hits filed as inhibitors; hit rate 5.9% among 310,000; AID 504832; P. falciparum luciferase growth in erythrocytes, 48 h; further: potency means the concentration at half of the fitted maximal effect; on the % scale 0 is the no-effect control and ±100 the full control effect
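A one-generation exposure of luciferase-tagged malaria parasites in RPMI 1640/Albumax erythrocyte culture, 37 C and 5% CO2. Inhibition is inferred from decreased luminescence after adding detection reagent.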
Pf growth 96h – inhibits malaria parasite growth, 96 h. P. falciparum luciferase reporter growth, 96 h. hit rate 6.9% among 320,000. Potency, µM (top dose mostly 28.7 µM), for inactives: top-dose activity change, negative = inhibition, usual class: inhibitors; further: potency means the concentration at half of the fitted maximal effect; on the % scale 0 is the no-effect control and ±100 the full control effect
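Cell-based qHTS: luciferase-tagged P. falciparum in erythrocytes (2% hematocrit, 0.05% parasitemia final) incubated with compounds for 96 hours, 37 C, 5% CO2; luciferase detection reagent then added and luminescence measured.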
Starred values were filed as active, the others as inactive; i = inactive; ? = inconclusive; . = not tested or not shown; [ ] = dose if it differs, or a comment. Only some compounds are listed: those with a hit (about 19% of all), similar ones and a draw of the others. Unless noted, the call rests on the fitted dose curve; in most records, active means well fitted inhibition curve with a large enough effect; inconclusive means small, poorly fitted or top-dose-only effect, or another doubt; inactive means no such curve, though single readings can be large or run the other way.

SMILES	Marburg entry inh	CHX counter	Lassa entry inh	Shiga inhibitor	Pf growth 48h	Pf growth 96h
CSc1cccc(NC(=O)/C=C/c2ccccc2)c1	?	36*	?	71*	119%	10µM*
Cc1ccc(/C=C/C(=O)c2ccc(C)cc2)cc1	19%	68*	27%	83*	76%	13%
Cc1c(N=C/C=C/c2ccccc2)c(=O)n(-c2ccccc2)n1C	5%	-2	2%	-11	.	.
CCc1ccc(Nc2ncc3c(n2)CC(C)(C)CC3=O)cc1	?	57*	?	75*	154%	183%
O=S(=O)(c1ccc(NC(=S)NN=Cc2ccccc2O)cc1)N1CCCCC1	?	.	6.3µM*	.	.	.
O=C(Nc1nn(Cc2ccc(Cl)cc2)cc1Br)c1ccc(COc2ccccc2Cl)o1	?	-1	?	-24	?	.
O=C(Oc1c(Cl)cc(Cl)c2ccccc12)N1CCCC1	-29%	-3	10%	-14	?	?
O=C(NCc1ccccc1F)Nc1ccc([N+](=O)[O-])cc1	?	18	?	35*	-5%	13µM*
COc1cccc(C(=O)Nc2nnc(SCC(=O)NC3CC3)s2)c1	-26%	-3	-22%	-7	76%	-6%
Cc1ccccc1C(=O)N/N=C/c1cccc2ccccc12	.	16*	.	46*	?	?
Cc1ccc(S(=O)(=O)NN=C2CCC(C(C)(C)C)CC2)cc1[N+](=O)[O-] (configuration not stated)	-13%	-3	1%	-12	1%	33%
Cc1nn(C)c2ncc(C(=O)c3cc(F)ccc3O)cc12	?	-2	0%	-10	.	10µM*
CCOc1ccc(NC(=O)C2C3CC/C=C\CCC32)cc1 (configuration not stated)	7%	17*	?	35	77%	?
O=C(CSc1nnc(COc2ccc(Cl)cc2)o1)NC1CCCCC1	22%	.	8%	.	6%	16%
Cc1c(Cl)cccc1Nc1nc(N)nc(CSc2ncccn2)n1	-19%	17	3%	13	.	?
CN(Cc1ccc2nonc2c1)Cc1nc(CC2CC2)no1	2%[46.1 µM]	-1	22%	3	39%	2.3µM*
Cc1ccccc1C(=O)N/N=C/c1ccsc1C	18%	81*	?	125*	232%	82%
O=C(CCNC(=O)c1ccco1)Nc1ccc(C(F)(F)F)cc1	10%[46.1 µM]	-2	10%	-18	3%	?
COc1ccc(C(=O)Nc2nnc(SCC(=O)NC3CC3)s2)cc1	10µM*	39*	?	51*	137%	?
COC1CCN(C(=O)C2CCC(=O)N(CCc3cccc(F)c3)C2)CC1 (configuration not stated)	10%	28*	0%	23	11%	0%
Clc1ccccc1CO/N=C1\CCCc2nonc21	21%	15*	17%	17	-3%	?
CCOc1ccc(OCc2ccc(C(=O)Nc3ccc(Cl)cn3)o2)cc1	5%	15	-1%	34*	-12%	-5%
CC(C)(C)NC(=O)NC(=O)CN1CCN(C(c2ccccc2)c2ccccc2)CC1	?	5	?	1	?	?
COc1ccccc1NC(=O)c1ccccc1-c1nc(-c2ccccc2OC)no1	12µM*	21*	?	24	?	.
CC1(C)Cc2c(sc3c2c(=O)n(-c2ccc(Cl)cc2)c(=O)n3CC(N)=O)CO1	-1%	-3	4%	-3	?	8%
SMILES	Marburg entry inh	CHX counter	Lassa entry inh	Shiga inhibitor	Pf growth 48h	Pf growth 96h
O=C(CSc1nnc(C2CC2)n1C1CC1)c1ccc(F)c(F)c1	.	.	.	.	1%	-17%
CCN(CC)S(=O)(=O)c1ccc(S(=O)(=O)N2CCN(C(=O)c3ccco3)CC2)cc1	14%	-5	-3%	8	-6%	23%
O=C(c1cc2cc(Cl)ccc2[nH]1)N1CCC2(CC1)OCCO2	.	28*	.	30*	-26%	?
CCOc1ccc(C(=O)NCc2ccco2)cc1	?	41*	-15%	63*	.	13%
Cc1cc(C)nc(SCc2nnc(SCC(=O)Nc3ccc(C)c(C)c3)o2)n1	?	-6	-7%	19	-17%	-3%
Oc1ccc(/C=N/NC(=S)N2CCOCC2)cc1	-1%[46.1 µM]	30*	.	59	142%	?
CCOc1ccc(/C=N/NC(=S)NC2CC3CCC2C3)cc1 (configuration not stated)	-24%	3	?	11	?	?
Cc1nc(-c2ccc(C(=O)N3CCOCC3)cc2)cs1	30%[46.1 µM]	32*	?	48	45%	14%
COc1ccc(C(=O)Nc2nnc(SCC(=O)NC3CCCC3)s2)c(OC)c1	.	42*	.	96*	114%	130%
Cc1ccccc1-n1c(O)c(C=NC2CCS(=O)(=O)C2)c2ccccc2c1=O (configuration not stated)	.	5	.	-6	-16%	1%
COc1cccc(C(=O)C2CCCN(C3CCOCC3)C2)c1 (configuration not stated)	.	-2	.	2	-2%	2.3µM*
O=C(O)c1nc(=O)[nH]c(=O)[nH]1	.	.	.	.	-2%	14%
Cc1ccc(NC(=O)CC2CC2)cc1-c1ccc(C(=O)NCC2CC2)cc1	.	.	4µM*	.	.	.
Cc1ccc(/C=C/C(=O)C2C(=O)c3ccccc3C2=O)cc1	?	11	?	3	1.7µM*	?
CCOC(=O)Cc1csc(NC(=O)CCc2ccccc2)n1	.	-3	.	-1	0%	-13%
CN(CC(=O)Nc1ccccc1Cl)C(=O)COC(=O)c1nc(Cl)c(Cl)c(Cl)c1Cl	.	45*	.	53*	-4%	0%
CCNc1nc(Oc2ccc(C(=O)OCC)cc2)nc(N2CCOCC2)n1	.	4	.	-9	?	6%
O=C1CCC(C(=O)N2CCCC2)CN1CCc1cccc(F)c1 (configuration not stated)	.	14	.	-8	1%	-23%
Cc1ccc(Cl)cc1NC(=S)NCc1cccn1C	-24%	-4	8%	-6	-21%	0%
COc1ccc(NC(=O)C2CCCN(C(=O)Nc3ccc(F)cc3)C2)cc1OC (configuration not stated)	6%[46.1 µM]	-5	16%[46.1 µM]	-2	13%	-8%
COc1ccc(/C=C/C(=O)N2CCC(c3ccccc3)C2)cc1 (configuration not stated)	?	12	?	12	28%	0%
COc1ccc(NC(=O)CSc2nnc(CNC(=O)COc3ccc(Cl)cc3)o2)c(OC)c1	1%	-3	?	-5	13µM*	9.3µM*
COc1ccc(NC(=O)C2CCCC2)cc1	?	10	-14%[46.1 µM]	22	29%	?
CC(C)n1nc(C(=O)OCn2nnc3ccccc3c2=O)c2ccccc2c1=O	21%	-4	9%	-9	10%	?
CC(C)c1cc(-c2nc(-c3cccc(Cl)c3)no2)n[nH]1	.	.	5%[46.1 µM]	.	.	.
O=C(CSc1cccc[n+]1[O-])NN(c1ccccc1)c1ccccc1	.	-3	.	24	17%	17%
